This passage reports outcome results from PubChem BioAssay (EPA / NIEHS).

Results filed as inconclusive are left out. Activity calls are given as the source filed them. How the source made its calls: active means hit-call score of the fitted dose curve at least 0.9, where 1 is the maximum; inconclusive means response in the unintended direction; inactive means score below 0.9.

The experiment in a line: ATG_M_19_TRANS: Attagene TRANS-FACTORIAL HepG2 Assay for M19 Transcription Factor (Internal Marker) (AID 2282974). The note with it: HepG2 Attagene TRANS-FACTORIAL M19 internal marker reporter. The protocol:
ATG_TRANS is a cell-based, multiplexed-readout assay that uses HepG2, a human liver cell line, with measurements taken at 24 hours after chemical dosing in a 24-well plate.ATG_M_19_TRANS is one of 30 assay component(s) measured or calculated from the ATG_TRANS assay. It is designed to make measurements of mRNA induction, a form of inducible reporter, as detected with fluorescence intensity signals by Reverse transcription polymerase chain reaction (RT-PCR) and Capillary electrophoresis technology.Data from the assay component ATG_M_19_TRANS was analyzed into 1 assay endpoint. This assay endpoint, ATG_M_19_TRANS, was analyzed in the positive analysis fitting direction relative to DMSO as the negative control and baseline of activity. Using a type of inducible reporter, measures of mRNA for gain-of-signal activity can be used to understand the background control at the transcription factor-level as they relate to the gene . Furthermore, this assay endpoint can be referred to as a secondary readout, because this assay has produced multiple assay endpoints where this one serves a background control function. To generalize the intended target to other relatable targets, this assay endpoint is annotated to the background measurement intended target family, where the subfamily is internal marker.
Human liver HepG2 cells are transiently transfected with multiple reporter transcription units (MRTUs) in 6-well plates using FuGene 6 reagent (Roche; 3 ml FuGene/1 mg DNA). The MRTU constructs are regulated by a cis-regulating element (promoter). […] A major difference between the CIS and TRANS system is that in CIS activities of endogenous TFs are measured, whereas the TRANS assay evaluates changes in activities of exogenous, chimeric NR-Gal4 proteins. […] At the end of 24 hour incubation, total RNA was isolated using TriZol reagent (Invitrogen). The isolated RNA is then reverse-transcribed using oligo(dT) primer and Mo-MLV reverse transcriptase (Invitrogen) with DNAse I (Ambion) treatment for 30 min. The one-tenth of the produced cDNA was amplified by PCR using Taq DNA polymerase (Invitrogen) and two reporter sequence-specific primers. The PCR products were fluorescently labeled by primer extension with 6-arboxyfluorescein (6-FAM) 5'-labeled reporter sequence-specific primer (2 min at 95 C, 20 s at 68 C and 10 min at 72 C) and these products were digested with 5U of HpaI (New England Biolabs) for 2h at 37 C. The fragments were purified using Qiaquick PCR columns (Qiagen), analyzed on an ABI 3130xL genetic analyzer (Applied Biosystems) with peak positions identified by using a set of X-rhodamine (ROX)-labeled MapMarker1000 molecular weight standards (BioVentures). The raw capillary electrophoresis data was processed using Attagraph software (Attagene).
`ClC(Cl)=C(c1ccc(Cl)cc1)c1ccccc1Cl`: the compound was called inactive.
In the case of `NC(=O)C(F)(F)C(F)(F)F` it was “inactive”; in that of `Nc1ccc(Cl)cc1`, “inactive”.
The same measure for `Cc1ccc(C(=O)Cl)cc1`: “inactive”.
The same measure for `O=C(O)C(F)(F)OC(F)(F)C(F)(F)OC(F)(F)F`: “inactive”.
Turning to `Nc1ccc2ccccc2c1`, the call was inactive.
The same measure for `O=C(O)C(F)(OC(F)(F)C(F)(F)C(F)(F)F)C(F)(F)F` (stereo not given): “inactive”; for `CC(O)C(F)(F)C(F)(F)F` (stereo not given): “inactive”; for `CNC(=O)Oc1ccc(N(C)C)c(C)c1`: “inactive”.
The same measure for `CCCCOCC1CO1` (stereo not given): “inactive”; for `O=C(O)C(F)(F)C(F)(F)C(=O)O`: “inactive”.
Turning to `c1cc2c3c(cccc3c1)CC2`, the call was inactive.
The same measure for `CC(C)(C)OOC(C)(C)C`: “inactive”; for `CCN(CC)c1ccccc1`: “inactive”; for `Oc1ccc(I)cc1`: “inactive”.
With `Nc1ccc([N+](=O)[O-])cc1Cl`, the call was inactive.
In the case of `COP(N)(=S)OC` it was “inactive”.
In the case of `CCOP(=S)(OCC)SCSc1ccc(Cl)cc1` it was “inactive”; in that of `CC(C)(C)c1ccccc1OP(=O)(Oc1ccccc1)Oc1ccccc1`, “inactive”.
In the case of `CCCN(CCC)c1c([N+](=O)[O-])cc(C(C)C)cc1[N+](=O)[O-]` it was “inactive”; in that of `O=NN1CCCC1`, “inactive”; in that of `OCC(F)(F)OC(F)(F)C(F)(F)OC(F)(F)C(F)(F)OC(F)(F)F`, “inactive”.
As for `N#Cc1c(-c2ccc(Cl)cc2)[nH]c(C(F)(F)F)c1Br`, the outcome was inactive.
On to `c1ccc2c(c1)sc1ccccc12`, for which the outcome was inactive.
The same measure for `CCCCCCCc1ccc(O)cc1`: “inactive”; for `CCCCc1ccc(O)cc1`: “inactive”.
`OCC(F)(F)OC(F)(F)C(F)(F)OC(F)(F)C(F)(F)OC(F)(F)CO`: the compound was called inactive.
Regarding `O=C(CBr)OCc1ccccc1`, the outcome was inactive.
As to `O=C(O)CF`, the compound was called inactive.
For the compound `O=S(=O)(F)C(F)(F)C(F)(F)C(F)(F)C(F)(F)C(F)(F)C(F)(F)C(F)(F)C(F)(F)F`, the result was inactive.
In the case of `CC1(C)CN=C(NN=C(/C=C/c2ccc(C(F)(F)F)cc2)/C=C/c2ccc(C(F)(F)F)cc2)NC1` it was “inactive”.
The same measure for `Nc1ccc(Sc2ccc(N)cc2)cc1`: “inactive”; for `N#Cc1ccc(O)cc1`: “inactive”; for `CC(Cc1ccc(OCC(=O)O)cc1)NCC(O)c1csc(C(F)(F)F)n1` (stereo not given): “inactive”.
The same measure for `CCOP(=S)(OCC)SCn1nnc2ccccc2c1=O`: “inactive”; for `COP(=O)(O)OC`: “inactive”.
For `CCCCN(CCCC)SN(C)C(=O)Oc1cccc2c1OC(C)(C)C2`, the compound was classed as inactive.
As for `O=P(Oc1ccccc1)(Oc1ccccc1)Oc1ccccc1`, the call was inactive.
The same measure for `c1ccc2c(c1)Nc1ccccc1S2`: “inactive”.
The same measure for `CCCCC(CC)COP(=O)(Oc1ccccc1)Oc1ccccc1` (stereo not given): “inactive”.
